Results on 52 compounds are retold here after PubChem BioAssay AID434970 (Sanford-Burnham Center for Chemical Genomics, 2010).

Screen size: about 11,000 compounds; about 310 (2.8%) were called active. No stated cut-off is given here; in the data, active means activity change below about -85%; inactive means the rest. This excerpt belongs to a sample that is enriched for actives.

This test deals with intestinal alkaline phosphatase [Mus musculus]. The experiment in a line: activators of mouse IAP, confirmation, biochemical, luminescence, single concentration (AID 434970). Particulars: purified mouse IAP, CDP-Star luminescence, 30 min, at 10 µM; activation factor: measured here: IAP activation factor, stronger effect = higher value; activity change, negative = activation: stronger effect = lower value.
For the compound `CCOC(=O)c1sc(NC(=O)Nc2ccccc2Cl)cc1C`, the activation factor came out at 1.89 and the activity change, negative = activation is -89.1% (inactive).
The like results for `Cc1ccc(C)c(CN2CCC(CNC(=O)Nc3ccc(Br)cc3F)CC2)c1` were, in that order, 1.55 and -54.9% (inactive).
With `C#CCOCCOCCOCCNc1nc(N2CCN(C(=O)CCCCCCCCCCNC(=O)[C@@H](CCC(=O)O)n3cc(CCCCCN)nn3)CC2)nc(N2CCN(C(=O)CCCCCCCCCCNC(=O)[C@H]([C@@H](C)CC)n3cc(CCCCCN)nn3)CC2)n1`, the activation factor was determined as 2.75 and the activity change, negative = activation is -176% (active).
The like results for `Cc1cc(Br)cc2c1NC(=O)C2(c1c(C)n(C)n(-c2ccccc2)c1=O)c1c(C)n(C)n(-c2ccccc2)c1=O` were, in that order, 1.02 and -2.5% (inactive).
Consider `CCOC(=O)C1=CN(Cc2ccc(Br)cc2)S(=O)(=O)NC1C` (centres undefined), for which the activation factor worked out at 0.968 and the activity change, negative = activation is 3.25% (inactive).
For `CCOC(=O)c1c(-c2ccccc2)oc2ccc(O)c(CN(C)C)c12` the same measures were 0.909 and 9.15% (inactive).
Regarding `COC(=O)c1ccc(S(=O)(=O)N2CCCCCC2)cc1`, the activation factor stood at 0.874 and the activity change, negative = activation is 12.6% (inactive).
For `CCn1c(NCc2ccccn2)nc2ccccc21` the same measures were 0.877 and 12.3% (inactive).
The like results for `CCOC(=O)C1=C(C)OC(N)=C(C#N)C1c1cc2cc(C)ccc2nc1N1CCCCC1` (centres undefined) were, in that order, 1.02 and -1.65% (inactive).
The like results for `Cn1c(Cn2cnc3ccccc32)nnc1SCC(=O)CC(=O)Nc1ccccc1` were, in that order, 0.996 and 0.45% (inactive).
Consider `COc1cc2oc(=O)cc(-c3ccc(-c4ccc(C)cc4)cc3)c2c(OC)c1OC`, for which the activation factor is 0.934 and the activity change, negative = activation is 6.55% (inactive).
For `CSc1ccccc1NC(=O)Nc1ccc(F)c(Cl)c1` the same measures were 1.83 and -83.2% (inactive).
For `CCn1ncc(C2=NOC(C(=O)Nc3ccc(C)cc3)C2)c1C` (centres undefined) the same measures were 1.07 and -7.35% (inactive).
For `CCOC(=O)C1C(=O)NC(N2CCCCC2)=NC1C(C)C` (centres undefined) the same measures were 0.936 and 6.4% (inactive).
On to `Cc1ccc(S(=O)(=O)N2CCN(C(=O)CSc3nc4ccccc4c(=O)[nH]3)CC2)c(C)c1`, for which the activation factor came out at 1.1 and the activity change, negative = activation is -10.3% (inactive).
The like results for `COc1cccc(NC(=O)N2CCCC2C(=O)NC(C)C)c1` (centres undefined) were, in that order, 0.971 and 2.9% (inactive).
The like results for `CC[C@]12c3[nH]c4ccc(Cl)cc4c3CCN1C(=O)[C@@H](CC(=O)NCCC1=CCCCC1)C[C@@H]2C(=O)N1CCN(C(=O)c2ccco2)CC1` were, in that order, 1.08 and -8.45% (inactive).
With `CC1(C)N=C(SCC(=O)Nc2ccccc2)C(c2ccc(Cl)cc2)=N1`, the activation factor is 0.943 and the activity change, negative = activation is 5.75% (inactive).
For `COC(=O)c1cn(NC(=O)C2CCCO2)c(=O)c2ccccc12` (centres undefined) the same measures were 1.03 and -3.3% (inactive).
The like results for `CCOc1ccc(NC(=O)Nc2cc(OCC(F)(F)F)cc(OCC(F)(F)F)c2)cc1` were, in that order, 2.08 and -108% (active).
Regarding `O=C(NCC(=O)N(c1ccccc1)C(C(=O)NC1CCCCC1)c1ccncc1)c1ccco1` (centres undefined), the activation factor stood at 1.01 and the activity change, negative = activation is -1.1% (inactive).
For `OC[C@@H]1[C@@H](c2ccccc2)C(c2ccccc2)=NN1c1ccccc1` the same measures were 2.15 and -115% (active).
The like results for `CCCCC(=O)Nc1ccc(F)c(Cl)c1` were, in that order, 1.05 and -5.3% (inactive).
Turning to `O=S(=O)(N[C@H](CO)c1ccccc1)c1ccc(Br)cc1F`, the activation factor is 1.03 and the activity change, negative = activation is -2.75% (inactive).
The like results for `Cc1cccc(NC(=O)NCCCCc2ccccc2)c1` were, in that order, 2.38 and -138% (active).
The like results for `COc1ccc(CNC(=O)C[C@H]2C[C@H](C(=O)N3CCOCC3)[C@@]3(CCC4CCCC4)c4[nH]c5cc(CCC(=O)N(C)C)ccc5c4CCN3C2=O)cc1OC` were, in that order, 1.07 and -6.85% (inactive).
For `CCOc1ccc(C(=S)N2CCCC2)cc1` the same measures were 0.949 and 5.1% (inactive).
`O=C(Nc1ccc(Br)cc1)NC1CCCCCCC1`: the activation factor came to 2.74 and the activity change, negative = activation is -174% (active).
For `Cc1occc1-c1nnc(SCC(=O)Nc2ccc3c(c2)OCO3)n1CC1CCCO1` (centres undefined) the same measures were 0.919 and 8.1% (inactive).
For `COc1ccccc1CC(=O)N(CCC#N)CCC#N`, the activation factor is 0.913 and the activity change, negative = activation was 8.65% (inactive).
The like results for `CCn1cc(CN2CCC(C(=O)Nc3cccc(-c4cccc(Cl)c4)c3)CC2)cn1` were, in that order, 4.29 and -329% (active).
The like results for `CC1C(C)C(O)(c2ccccc2)CCN1C` (centres undefined) were, in that order, 0.956 and 4.35% (inactive).
As for `Fc1cccc(NC(=S)NCc2ccccc2Cl)c1`, the activation factor was 1.27 and the activity change, negative = activation is -27.2% (inactive).
For `CCOP(=O)(OCC)C(NC(=O)Nc1ccc(Cl)cc1)c1ccccc1` (centres undefined), the activation factor was 1.56 and the activity change, negative = activation is -56.5% (inactive).
For `CCn1nnnc1SCC(=O)Nc1cc(C)on1` the same measures were 0.966 and 3.35% (inactive).
For `C#CCOCCOCCOCCNc1nc(N2CCN(C(=O)CCCCCCCCCCNC(=O)[C@H]([C@@H](C)CC)n3cc(CCCCCN)nn3)CC2)nc(N2CCN(C(=O)CCCCCCCCCCNC(=O)[C@H]([C@@H](C)CC)n3cc(CCCCN=C(N)N)nn3)CC2)n1` the same measures were 15.6 and -1460% (active).
As to `Cc1cc(C)cc(NC(=O)Nc2cc(S(=O)(=O)N(C)C)ccc2C)c1`, the activation factor came to 3.43 and the activity change, negative = activation was -243% (active).
For `CCOC(=O)C1(C)/C(=N/Nc2ccccc2Cl)C(=O)C(=O)N1c1ccccc1` (centres undefined) the same measures were 0.886 and 11.4% (inactive).
The like results for `Cc1ccc(C)c(S(=O)(=O)N2CCN(CC(=O)NC(=O)NCc3ccccc3)CC2)c1` were, in that order, 0.972 and 2.8% (inactive).
The like results for `Cc1ccc(NC(=O)CCn2nc(C)cc2C)cc1` were, in that order, 1.12 and -11.6% (inactive).
Take `Cn1cc(CN2CCC(C(=O)Nc3cccc(-c4cccc(F)c4)c3)CC2)cn1`: the activation factor was determined as 2.29 and the activity change, negative = activation was -129% (active).
The like results for `CCOc1ccccc1NC(=O)N1CCC(NC(=O)c2cccc(C)c2)CC1` were, in that order, 0.98 and 2% (inactive).
With `Cc1ccc(NC(=O)CS(=O)CC(=O)NCC2CCCO2)cc1` (centres undefined), the activation factor worked out at 1.07 and the activity change, negative = activation was -6.55% (inactive).
For `CCOC(=O)/C=C(\C)Nc1cc(C)nn1-c1ccccc1` the same measures were 1.04 and -4.05% (inactive).
For the compound `CCn1cc(CN2CCC(C(=O)Nc3cccc(-c4cccc(Cl)c4)c3)CC2)c(C)n1`, the activation factor is 4.96 and the activity change, negative = activation is -396% (active).
For `CSCC[C@H](N)C(=O)NC[C@H]1O[C@@H](n2cnc3c(N)ncnc32)[C@H](O)[C@@H]1O` the same measures were 0.994 and 0.55% (inactive).
For `Cc1cccc(CCNC(=O)CCc2c(C)nc3ncnn3c2C)c1` the same measures were 0.906 and 9.35% (inactive).
For `C[C@@H]1CN([C@@H](C)CO)C(=O)Cc2cc(NC(=O)Nc3cccc4ccccc34)ccc2O[C@@H]1CN(C)S(C)(=O)=O` the same measures were 1.46 and -46.2% (inactive).
Consider `CC(C)COc1ccc(CNC(=S)NCc2ccccc2)cc1`, for which the activation factor came out at 1.12 and the activity change, negative = activation is -11.7% (inactive).
`Cc1csc(NC(=O)Nc2ccc(Cl)cc2)n1`: the activation factor turned out to be 1.11 and the activity change, negative = activation was -11.1% (inactive).
Regarding `CC(C)c1ccc(NC(=O)NC2CCN(CC(=O)Nc3cccc4ccccc34)CC2)cc1`, the activation factor was found to be 3.72 and the activity change, negative = activation was -272% (active).
The like results for `Nc1ncnc2c1ncn2[C@@H]1O[C@H](CNC(=O)[C@@H](N)CO)[C@@H](O)[C@H]1O` were, in that order, 0.992 and 0.75% (inactive).
